Assay results: PubChem BioAssay AID1159580 (chemical genetic matrix, 2015)
Values joined by “and” are separate entries in the source; they are usually repeats but may differ in a detail not shown here. Equal values may be shown once. Out of some 5,500 compounds screened, about 2,000 (36%) were called active. Roughly 18% stayed inconclusive and do not appear here. The list shows a part of the results. Values without a mark were called inactive. No stated cut-off is given here; in the data, active means normalized growth mostly below about 0.91 (no sharp cut-off); inconclusive means no clear call, values can overlap the other calls; inactive means mostly above about 0.92.

Assay: chemical genetic growth profiling, strain panel (AID 1159580);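 further: tested at 20 µM; growth read once vehicle control cultures reached saturation at 30 °C; 1 = growth at the plate median or of vehicle wells; lower values mean less growth of the strain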
Conditions: S. cerevisiae deletion strains, growth OD

Structure (SMILES): CC12CCC3C(=CCc4cc(O)ccc43)C1CCC2=O (stereo not given)
- normalized growth (locus YAL021C, strain ccr4, active compounds read low): 0.932
- normalized growth (locus YAL026C, strain drs2, active compounds read low): 0.992
- normalized growth (locus YAL030W, strain snc1, active compounds read low): 0.998
- normalized growth (locus YBL061C, strain skt5, active compounds read low): 0.971
- normalized growth (locus YBR009C, strain hhf1, active compounds read low): 0.972
- normalized growth (locus YBR021W, strain FUR4, active compounds read low): 0.913
- normalized growth (locus YBR023C, strain chs3, active compounds read low): 0.974
- normalized growth (locus YBR171W, strain sec66, active compounds read low): 0.986
- normalized growth (locus YBR229C, strain ROT2, active compounds read low): 0.989
- normalized growth (locus YBR231C, strain swc5, active compounds read low): 0.978
- normalized growth (locus YBR279W, strain paf1, active compounds read low): 0.964
- normalized growth (locus YCL011C, strain gbp2, active compounds read low): 0.98
- normalized growth (locus YCL016C, strain dcc1, active compounds read low): 0.99
- normalized growth (locus YCL029C, strain bik1, active compounds read low): 0.995
- normalized growth (locus YCL061C, strain MRC1, active compounds read low): 0.965
- normalized growth (locus YCL069W, strain vba3, active compounds read low): 0.964
- normalized growth (locus YCR088W, strain abp1, active compounds read low): 0.981
- normalized growth (locus YDL005C, strain med2, active compounds read low): 0.959
- normalized growth (locus YDL035C, strain GPR1, active compounds read low): 0.898
- normalized growth (locus YDL040C, strain nat1, active compounds read low): 0.995
- normalized growth (locus YDL074C, strain BRE1, active compounds read low): 0.882
- normalized growth (locus YDL101C, strain DUN1, active compounds read low): 0.975
- normalized growth (locus YDL185W, strain tfp1, active compounds read low): 1.01
- normalized growth (locus YDL192W, strain arf1, active compounds read low): 0.956
- normalized growth (locus YDR001C, strain nth1, active compounds read low): 0.976
- normalized growth (locus YDR069C, strain doa4, active compounds read low): 0.966
- normalized growth (locus YDR101C, strain arx1, active compounds read low): 1.01
- normalized growth (locus YDR137W, strain rgp1, active compounds read low): 0.614 (active)
- normalized growth (locus YDR150W, strain NUM1, active compounds read low): 0.991
- normalized growth (locus YDR159W, strain sac3, active compounds read low): 0.978
- normalized growth (locus YDR162C, strain NBP2, active compounds read low): 0.515 (active)
- normalized growth (locus YDR195W, strain ref2): 1.12
- normalized growth (locus YDR297W, strain sur2, active compounds read low): 0.983
- normalized growth (locus YDR318W, strain mcm21, active compounds read low): 0.962
- normalized growth (locus YDR334W, strain swr1, active compounds read low): 0.936
- normalized growth (locus YDR335W, strain msn5, active compounds read low): 0.925
- normalized growth (locus YDR388W, active compounds read low): 0.983
- normalized growth (locus YDR392W, strain spt3, active compounds read low): 0.937
- normalized growth (locus YDR502C, strain sam2, active compounds read low): 0.961
- normalized growth (locus YEL003W, strain gim4, active compounds read low): 0.945
- normalized growth (locus YEL037C, strain rad23, active compounds read low): 0.99
- normalized growth (locus YEL061C, strain CIN8 (second series), active compounds read low): 0.957
- normalized growth (locus YEL061C, strain CIN8, active compounds read low): 0.967
- normalized growth (locus YER015W, strain faa2, active compounds read low): 0.938
- normalized growth (locus YER016W, strain bim1, active compounds read low): 0.976
- normalized growth (locus YER110C, active compounds read low): 0.993
- normalized growth (locus YER111C, strain swi4, active compounds read low): 0.989
- normalized growth (locus YER155C, strain BEM2 (second series), active compounds read low): 0.987
- normalized growth (locus YER155C, strain BEM2, active compounds read low): 0.994
- normalized growth (locus YER167W, strain BCK2, active compounds read low): 0.988
- normalized growth (locus YFR010W, strain ubp6, active compounds read low): 0.964
- normalized growth (locus YGL078C, strain dbp3, active compounds read low): 1
- normalized growth (locus YGL086W, strain mad1, active compounds read low): 0.949
- normalized growth (locus YGL167C, strain pmr1, active compounds read low): 0.96
- normalized growth (locus YGL173C, strain kem1, active compounds read low): 0.959
- normalized growth (locus YGL227W, strain vid30, active compounds read low): 0.989
- normalized growth (locus YGL240W, strain doc1, active compounds read low): 0.946
- normalized growth (locus YGL248W, strain PDE1, active compounds read low): 0.936
- normalized growth (locus YGL253W, strain hxk2, active compounds read low): 0.961
- normalized growth (locus YGR078C, strain PAC10, active compounds read low): 0.903
- normalized growth (locus YGR135W, strain pre9, active compounds read low): 0.952
- normalized growth (locus YGR229C, strain SMI1, active compounds read low): 0.964
- normalized growth (locus YGR252W, strain gcn5, active compounds read low): 0.882
- normalized growth (locus YHR013C, strain ard1, active compounds read low): 0.994
- normalized growth (locus YHR027C, strain rpn1, active compounds read low): 0.976
- normalized growth (locus YHR030C, strain SLT2, active compounds read low): 0.981 and 1.03
- normalized growth (locus YHR079C, strain IRE1 (second series), active compounds read low): 1.01
- normalized growth (locus YHR079C, strain IRE1, active compounds read low): 1.03
- normalized growth (locus YHR094C, strain hxt1, active compounds read low): 1.01
- normalized growth (locus YHR129C, strain ARP1, active compounds read low): 0.968
- normalized growth (locus YHR142W, strain chs7, active compounds read low): 0.929
- normalized growth (locus YHR200W, strain rpn10, active compounds read low): 1
- normalized growth (locus YIL066C, strain RNR3, active compounds read low): 0.881
- normalized growth (locus YIL073C, strain SPO22, active compounds read low): 0.897
- normalized growth (locus YIL125W, strain kgd1, active compounds read low): 0.994
- normalized growth (locus YIR030C, strain dcg1, active compounds read low): 0.993
- normalized growth (locus YJL092W, strain hpr5, active compounds read low): 0.993
- normalized growth (locus YJL095W, strain BCK1 (second series), active compounds read low): 0.982
- normalized growth (locus YJL095W, strain BCK1, active compounds read low): 0.819 and 1.04
- normalized growth (locus YJL115W, strain asf1, active compounds read low): 0.97
- normalized growth (locus YJL129C, strain trk1, active compounds read low): 0.965
- normalized growth (locus YJL134W, strain LCB3, active compounds read low): 0.988
- normalized growth (locus YJL154C, strain vps35, active compounds read low): 0.983
- normalized growth (locus YJL164C, strain tpk1, active compounds read low): 0.964
- normalized growth (locus YJL166W, strain qcr8, active compounds read low): 0.952
- normalized growth (locus YJL168C, strain set2, active compounds read low): 0.994
- normalized growth (locus YJL187C, strain SWE1 (second series), active compounds read low): 0.928
- normalized growth (locus YJR043C, strain POL32, active compounds read low): 0.933
- normalized growth (locus YJR066W, strain TOR1, active compounds read low): 0.99
- normalized growth (locus YKL009W, strain mrt4, active compounds read low): 0.948
- normalized growth (locus YKL068W, active compounds read low): 0.995
- normalized growth (locus YKL085W, strain MDH1 (second series), active compounds read low): 0.98
- normalized growth (locus YKL085W, strain MDH1, active compounds read low): 0.98
- normalized growth (locus YKL160W, strain elf1, active compounds read low): 0.942
- normalized growth (locus YKL190W, strain CNB1, active compounds read low): 0.977
- normalized growth (locus YKR001C, strain vps1, active compounds read low): 0.908
- normalized growth (locus YKR091W, strain srl3, active compounds read low): 0.98
- normalized growth (locus YLL001W, strain dnm1, active compounds read low): 0.94
- normalized growth (locus YLL026W, active compounds read low): 0.988
- normalized growth (locus YLL041C, strain sdh2, active compounds read low): 0.974
- normalized growth (locus YLR027C, strain aat2, active compounds read low): 0.968
- normalized growth (locus YLR039C, strain RIC1, active compounds read low): 0.397 (active)
- normalized growth (locus YLR058C, strain SHM2, active compounds read low): 0.958
- normalized growth (locus YLR102C, strain apc9, active compounds read low): 1.02
- normalized growth (locus YLR113W, strain HOG1, active compounds read low): 1.07
- normalized growth (locus YLR221C, strain rsa3, active compounds read low): 0.956
- normalized growth (locus YLR258W, strain gsy2, active compounds read low): 0.968
- normalized growth (locus YLR262C, strain YPT6 (second series), active compounds read low): 0.598 (active)
- normalized growth (locus YLR262C, strain YPT6, active compounds read low): 0.377 (active)
- normalized growth (locus YLR268W, strain sec22, active compounds read low): 0.973
- normalized growth (locus YLR320W, strain mms22, active compounds read low): 0.94
- normalized growth (locus YLR330W, strain CHS5, active compounds read low): 0.979
- normalized growth (locus YLR342W, strain FKS1 (second series), active compounds read low): 0.76 (active)
- normalized growth (locus YLR342W, strain FKS1, active compounds read low): 0.914
- normalized growth (locus YLR357W, strain rsc2, active compounds read low): 1.02
- normalized growth (locus YLR370C, strain arc18, active compounds read low): 0.98
- normalized growth (locus YLR371W, strain rom2, active compounds read low): 0.986
- normalized growth (locus YLR384C, strain iki3, active compounds read low): 0.96
- normalized growth (locus YLR418C, strain cdc73, active compounds read low): 0.905
- normalized growth (locus YML016C, strain PPZ1, active compounds read low): 0.973
- normalized growth (locus YML032C, strain rad52, active compounds read low): 0.958
- normalized growth (locus YML120C, strain ndi1, active compounds read low): 0.971
- normalized growth (locus YML124C, strain tub3, active compounds read low): 0.995
- normalized growth (locus YMR058W, strain fet3, active compounds read low): 0.959
- normalized growth (locus YMR078C, strain ctf18, active compounds read low): 0.994
- normalized growth (locus YMR125W, strain sto1, active compounds read low): 0.988
- normalized growth (locus YMR129W, active compounds read low): 0.987
- normalized growth (locus YMR205C, strain PFK2, active compounds read low): 0.945
- normalized growth (locus YMR223W, strain ubp8, active compounds read low): 0.973
- normalized growth (locus YMR231W, strain pep5, active compounds read low): 0.969
- normalized growth (locus YMR307W, strain GAS1, active compounds read low): 0.763
- normalized growth (locus YNL067W, strain RPL9B, active compounds read low): 0.935
- normalized growth (locus YNL071W, strain lat1, active compounds read low): 0.978
- normalized growth (locus YNL128W, strain TEP1, active compounds read low): 0.967
- normalized growth (locus YNL183C, strain NPR1, active compounds read low): 0.986
- normalized growth (locus YNL209W, strain ssb2, active compounds read low): 0.973
- normalized growth (locus YNL233W, strain BNI4, active compounds read low): 0.936
- normalized growth (locus YNL248C, strain rpa49, active compounds read low): 0.908
- normalized growth (locus YNL250W, strain rad50, active compounds read low): 0.992
- normalized growth (locus YNL271C, strain bni1, active compounds read low): 0.974
- normalized growth (locus YNL298W, strain CLA4, active compounds read low): 0.963
- normalized growth (locus YNL307C, strain MCK1, active compounds read low): 0.826 (active)
- normalized growth (locus YNL322C, strain KRE1 (second series), active compounds read low): 0.984
- normalized growth (locus YNL322C, strain KRE1, active compounds read low): 0.988
- normalized growth (locus YNR049C, strain mso1, active compounds read low): 0.987
- normalized growth (locus YNR052C, strain pop2, active compounds read low): 0.901 (active)
- normalized growth (locus YOL006C, strain TOP1, active compounds read low): 0.618
- normalized growth (locus YOL012C, strain htz1): 1.37
- normalized growth (locus YOL147C, strain pex11, active compounds read low): 1
- normalized growth (locus YOR001W, strain rrp6, active compounds read low): 0.955
- normalized growth (locus YOR061W, strain CKA2, active compounds read low): 0.971
- normalized growth (locus YOR069W, strain VPS5, active compounds read low): 0.978
- normalized growth (locus YOR070C, strain gyp1, active compounds read low): 0.979
- normalized growth (locus YOR080W, strain dia2, active compounds read low): 0.963
- normalized growth (locus YOR083W, strain WHI5, active compounds read low): 0.934
- normalized growth (locus YOR106W, strain vam3, active compounds read low): 0.902
- normalized growth (locus YOR136W, strain idh2, active compounds read low): 1.01
- normalized growth (locus YOR144C, strain elg1, active compounds read low): 0.993
- normalized growth (locus YOR184W, strain ser1, active compounds read low): 0.81 (active)
- normalized growth (locus YOR231W, strain MKK1, active compounds read low): 1.04
- normalized growth (locus YOR265W, strain rbl2, active compounds read low): 0.977
- normalized growth (locus YOR270C, strain vph1, active compounds read low): 0.852
- normalized growth (locus YOR290C, strain snf2, active compounds read low): 0.961
- normalized growth (locus YOR316C, strain cot1, active compounds read low): 0.987
- normalized growth (locus YPL051W, strain arl3, active compounds read low): 0.916
- normalized growth (locus YPL055C, strain LGE1, active compounds read low): 0.89
- normalized growth (locus YPL078C, strain atp4, active compounds read low): 0.908
- normalized growth (locus YPL106C, strain sse1, active compounds read low): 0.992
- normalized growth (locus YPL240C, strain hsp82, active compounds read low): 0.986
- normalized growth (locus YPL256C, strain CLN2, active compounds read low): 1.06
- normalized growth (locus YPR119W, strain clb2, active compounds read low): 1
- normalized growth (locus YPR141C, strain kar3, active compounds read low): 0.996
- normalized growth (locus YPR163C, strain tif3, active compounds read low): 0.875 (active)
- normalized growth (locus YPR167C, strain met16, active compounds read low): 0.975
- normalized growth (strain wtn01, active compounds read low): 0.986
